DAX1 inh-1 = DAX1 (NR0B1) inhibition, primary screen; HEK293T StAR-luciferase reporter, SF-1/DAX-1 repression relief; inhibition, % at 6.8 µM; 1.1% of 370,000 active; AID 652010;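 active = inhibition above the mean over all tested compounds plus 3 SD, cut at about 3.6% in these data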;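 also: 0% = DAX-1 cells with DMSO and 100% = cells lacking DAX-1 with DMSO; higher inhibition means more luminescence from relief of DAX-1 repression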
DAX1 inh-2 = NR0B1 (DAX1) inhibition | 0.99% of 340,000 active | inhibition, % at 6.75 µM | P51843 | HEK293 Gal4-DAX1 luciferase reporter, luminescence;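 active = inhibition above the mean over all tested compounds plus 3 SD, cut at about 4.2% in these data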;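 also: 0% = DAX1-transfected cells with DMSO and 100% = empty-vector control cells with DMSO; inhibition shows as a rise in luminescence from relieved DAX1 repression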
Target sequence (P51843 207-470 limits assumed): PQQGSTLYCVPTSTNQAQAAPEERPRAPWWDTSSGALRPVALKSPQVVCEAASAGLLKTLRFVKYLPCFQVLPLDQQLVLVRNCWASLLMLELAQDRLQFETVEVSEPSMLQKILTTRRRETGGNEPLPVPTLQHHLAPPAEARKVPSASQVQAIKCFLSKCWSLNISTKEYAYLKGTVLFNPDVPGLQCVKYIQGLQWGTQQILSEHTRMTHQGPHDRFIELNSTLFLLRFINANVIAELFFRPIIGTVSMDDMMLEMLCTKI
hcDAF12 agonist = H. contortus DAF-12 activation, primary screen; HEK293 hcDAF-12 lit1-tk-luc reporter, luminescence; 0% DMSO, 100% Δ7-dafachronic acid; activation, % at 6.8 µM; 1.4% of 370,000 active;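 active = activation above the mean of all tested compounds plus 3 SD, cut at about 5.5% in these data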;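 also: 100% = response to 3 µM Δ7-dafachronic acid high control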
hgDAF12 agonist = hgDAF-12 agonism, primary luciferase screen. 1.8% of 370,000 active. activation, % at 6.8 µM. HEK293 GAL4-hgDAF12 UAS-luciferase reporter, agonist luminescence; normalized to butyrate control;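 active = activation above a cutoff set at the mean of all screened compounds plus 3 SD, cut at about 10% in these data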;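 also: 0% = DMSO wells and 100% = sodium butyrate wells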
ssDAF-12 act = activators of S. stercoralis DAF-12 nuclear receptor | 1% of 370,000 active | activation, % at 6.8 µM | AID 652126 | HEK293 ssDAF-12/GRIP1 lit1-tk-luc reporter, luminescence; % of 3 µM dafachronic acid response;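 active = activation above the mean over all tested compounds plus 3 SD, cut at about 0.9% in these data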;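 also: 0% = DMSO-only wells and 100% = 3 µM delta7-dafachronic acid wells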
Numbers without * were called inactive; / = no result shown. Sampled rows, rich in hits. Any-hit rate of the full collection: about 4.1%.

SMILES | DAX1 inh-1 | DAX1 inh-2 | hcDAF12 agonist | hgDAF12 agonist | ssDAF-12 act
Cc1cnc(C(=O)NCCc2ccc(Cl)cc2)cn1 | 4.0* | -0.1 | 0.9 | 6.5 | -0.6
CCCc1cc(=O)oc2c3c(cc(OCC(=O)N4CCC[C@H]4C(=O)O)c12)OC(C)(C)CC3 | 0.1 | 4.5* | 0.7 | 0.8 | -1.4
COCCN(C(=O)COC(=O)c1ccc2c(c1)OCO2)c1c(N)n(Cc2ccccc2)c(=O)[nH]c1=O | -1.0 | 4.4* | -0.7 | -0.2 | -1.7
COc1ccc(-c2nc(SC)n(S(=O)(=O)c3ccccc3)n2)cc1 | 1.4 | -0.4 | -0.2 | 5.1 | 1.0*
CCOc1ccc(N(Cc2ccc(C(=O)O)cc2)S(=O)(=O)c2ccc(C)cc2)cc1 | -0.8 | 0.8 | 1.6 | 1.7 | 1.5*
Cc1[nH]c2ccccc2c1C1(O)C(=O)N(C(C)C)c2ccccc21 (configuration not stated) | 0.0 | 1.4 | 5.8* | 2.1 | -0.4
Cc1nc(SCC(=O)c2cc3ccccc3oc2=O)c(C#N)c(C)c1C(=O)Nc1ccccc1 | 0.5 | / | 1.4 | 1.7 | 1.1*
Cc1[nH]c2ccccc2c1/C=N/NC(=O)CNC(=O)c1cccs1 | 0.2 | 0.2 | 0.1 | 0.5 | -1.4
Nn1c(SCc2cccc(Br)c2)nnc1-c1cccnc1 | -0.1 | -0.2 | -0.9 | 1.5 | -1.9
CN(C)CCCN1C(=O)c2oc3ccc(F)cc3c(=O)c2C1c1cccnc1 (configuration not stated) | 0.9 | 0.9 | 0.4 | 11.3* | 0.0
Cn1c(-c2ccccc2)cc2onc(-c3ccccc3)c2c1=O | 2.9 | 1.9 | 5.6* | 4.1 | 0.1
COc1cc2c3c(cccc3c1)C(=O)N(CCN1CCCC1)C2=O | -2.4 | 8.7* | 4.8 | -1.0 | -0.7
COC(=O)[C@]12C[C@H](CC(=O)NCc3ccc(OC)c(OC)c3)C(=O)N(Cc3ccccc3)C1=C[C@H](C1CCCC1)O[C@@H]2C | -0.1 | / | -1.0 | 0.1 | -0.5
C=CCN1C(=O)[C@H](CC(=O)N2CCN(C(=O)c3ccco3)CC2)[C@@]2(C(=O)OCC)CCCC=C12 | 0.0 | / | -1.1 | -0.8 | -0.9
O=C(CCNC(=O)c1ccco1)Nc1nc(-c2ccccc2)cs1 | -0.2 | / | 6.4* | 8.7 | 1.0*
CCN1Cc2c(/C=C/c3ccccc3)nc3ccc(OC)cc3c2N(c2cccc(Cl)c2)C1 | -0.5 | -0.4 | 5.7* | 3.4 | -0.7
Cc1ccc(S(=O)(=O)NC2c3cccc4cccc(c34)C2Sc2nc(C)cc(C)n2)cc1 (configuration not stated) | -0.2 | -1.6 | 0.1 | -0.6 | 1.4*
CCc1ccc(S(=O)(=O)Nc2c(C)nc3nc[nH]n3c2=O)cc1 | 0.1 | 8.0* | -0.8 | -1.5 | -0.6
C=CCNC(=O)c1ccc2c3n(nc2c1)-c1ccccc1CO3 | 2.5 | -2.4 | 5.1 | 10.4 | 0.1
O=C(NCc1ccccn1)Nc1ccc(Cl)cc1Cl | 3.2 | 0.6 | 1.4 | 7.2 | 0.3
CCOC(=O)c1nc(N/N=C/c2ccccc2)sc1Br | -0.1 | 2.7 | -1.7 | 0.7 | -1.4
CCC(C)NC(=O)c1cc2cc3ccc(OC)cc3nc2s1 (configuration not stated) | 3.8* | 0.8 | 4.2 | 10.4 | 1.4*
COc1cc(OC)c(Nc2cc(C)nc3nc(C)nn23)cc1Cl | 0.1 | 7.2* | -1.9 | -1.0 | -0.9
Cc1ccc(C2CCC3(CCC(=O)N3CCO)CC2)cc1 (configuration not stated) | 0.1 | / | -2.4 | -2.7 | -0.6
Cc1cc(C(=O)NCCCn2ccnc2)sc1-c1ccccc1 | -1.0 | -1.0 | 0.8 | -0.8 | -1.1
SMILES | DAX1 inh-1 | DAX1 inh-2 | hcDAF12 agonist | hgDAF12 agonist | ssDAF-12 act
Cc1cc(Br)ccc1SCC(=O)OC/C(O)=C(\C#N)c1nc2ccccc2[nH]1 | -0.6 | 0.9 | 2.6 | 6.2 | 1.1*
COCCCN1C(=O)[C@H](CC(=O)NCCCN2CCCC2=O)[C@]2(C(=O)OC)CCCCC=C12 | 0.3 | / | 1.3 | -0.3 | -1.1
COc1ccc(N(C(=O)c2snc(C(N)=O)c2N)C(C(=O)NC2CCCCC2)c2ccc(C)o2)cc1 (configuration not stated) | -0.3 | -1.2 | -1.2 | -1.3 | -1.1
O=C(OCc1cn(Cc2ccc(F)cc2)nn1)N1CCOCC1 | 0.2 | / | 3.4 | 1.4 | -1.2
COc1ccc(NC(=O)N(C)C[C@H]2Oc3ccc(NC(=O)CCN4CCOCC4)cc3C(=O)N([C@H](C)CO)C[C@@H]2C)cc1 | 0.4 | 3.3 | -0.3 | -0.2 | -0.6
CC(=O)/C=C1/C(=O)Nc2ccccc21 | -0.4 | 0.4 | 6.0* | 1.8 | 0.3
CNC(=O)NC(=O)CN1C(=O)NC2(CCOc3ccccc32)C1=O (configuration not stated) | -0.2 | -1.5 | 0.7 | 1.2 | -0.8
COc1ccc(/C=N/NC(=O)c2c(C)nnn2-c2nonc2N)cc1OC | -0.2 | 5.8* | 0.0 | 0.2 | -1.4
COc1ccc(C(=O)CCNc2cccc(Cl)c2)cc1 | 0.6 | 0.8 | 1.9 | 4.9 | -0.8
O=C(COc1ccccc1)Nc1cc(Cl)ccc1Cl | 1.0 | 4.6* | 5.9* | 7.4 | -0.5
Cc1ccc(-n2nnnc2SCC(=O)NCC2(N3CCCCC3)CCCCC2)c(C)c1 | 3.6* | 0.5 | -1.3 | -0.9 | -1.0
N#CC1C(C#N)N2CCCN2C1c1ccc(Cl)cc1 (configuration not stated) | -0.5 | -1.3 | 5.8* | 1.6 | 0.1
Cc1nc(Nc2ccc3c(c2)OCCO3)c2oc3ccccc3c2n1 | -0.1 | -0.3 | -0.8 | -2.6 | -1.2
O=C(COc1ccccc1Cl)Nc1ccc2c(c1)OCCO2 | 1.9 | 3.0 | 1.0 | 10.2 | -0.2
CCc1ccc(Nc2nnc(SCC(=O)Nc3ccc(C(=O)O)cc3)s2)cc1 | 3.7* | 3.9 | 1.2 | 4.5 | -0.1
O=C1[C@@H](C2CCCCC2)[C@@H]2c3ccccc3C=NN2[C@@H]2c3ccccc3C=NN12 | -0.6 | / | -1.2 | -2.5 | -1.2
CC(C)Oc1cccc(C(=O)Nc2nnc([C@@H]3C[C@H](O)[C@@H](CO)O3)s2)c1 | 0.4 | / | 0.8 | 0.3 | 1.0*
CC(NC(=O)C1CCC(CNc2c(N3CCCCC3)c(=O)c2=O)CC1)c1ccccc1 (configuration not stated) | 0.3 | 5.8* | 0.2 | -0.6 | -1.2
Cc1nc2c(OCc3ccc(Cl)cc3)cccn2c1N(C)C(=O)CCC1CCCC1 | -0.6 | / | -1.0 | 10.5* | -0.9
CS(=O)(=O)c1ccc(Cl)c(NC(=O)CN2CCN(S(=O)(=O)/C=C/c3ccccc3)CC2)c1 | -1.3 | -0.1 | -0.4 | -2.1 | -1.6
CC1CCC2(CC1)NC(=O)N(CC(=O)NCCc1c[nH]c3ccccc13)C2=O (configuration not stated) | -2.0 | 0.7 | 1.5 | 3.0 | -0.4
COc1ccc2sc(-c3ccccc3OC)c(-c3ccc(SC)cc3)c2c1 | 3.8* | / | -0.1 | 1.0 | -1.2
O=C(Nc1ncc(Cc2ccccc2Cl)s1)C1CCCO1 (configuration not stated) | 2.5 | 0.0 | 1.7 | 12.2* | -0.2
COc1ccccc1CNC(=O)CSC(=S)N1CCCC1 | -0.5 | 2.0 | 2.0 | -0.7 | -0.9
Cc1ccc(C(=O)NCC(=O)Nc2ccncc2)cc1C | -2.7 | 0.6 | -1.0 | 1.2 | -0.9
